HT1080NT lethal – kills 2HG-producing HT-1080-NT fibrosarcoma cells. HT-1080-NT fibrosarcoma viability, CellTiter-Glo ATP luminescence, 48 h. Potency, µM (top dose mostly 46.1 µM), without a hit: top-dose activity, negative = less viability, hits mostly cytotoxic. 360,000 tested, 1.6% active. AID 686970;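 further: NT is the 2HG producing partner of a matched IDH1 knockdown line; potency means the concentration at half of the fitted maximal effect; 0% = DMSO-treated cells and -100% = media-only wells without cells; nearly all actives have a fitted effect of over 55% in size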
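Viability of the 2HG-overproducing fibrosarcoma line after 48 hours of compound exposure at 37 degrees C was determined by luminescence with CellTiter-Glo, and concentration-effect curves were then fitted and categorized.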
IL-1B inflam inh – inflammasome signaling inhibition, IL-1 beta readout. THP-1 LPS/ATP IL-1B secretion, AlphaLISA, 16 h; hits give low values. activity change, % at 57.5 µM. 360,000 tested, 4.7% active. AID 743279; in the data active means activity change below about -50%; inconclusive means mostly about -30% to -49%
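Secreted IL-1B measured by AlphaLISA bead assay after 16 h compound exposure of THP-1 cells; compounds (final up to 57.5 uM) added 1 h before LPS (250 ng/mL) and ATP (1.25 mM) stimulation; lower signal means less secretion.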
DT40 TDP1 no CPT – qHTS for Inhibitors of human tyrosyl-DNA phosphodiesterase 1 (TDP1): qHTS in cells in absence of CPT. Potency, µM (series often up to 46.2 µM), for the others: at the top dose activity change, negative = growth inhibition, most hits filed as inhibitors. AID 686978, 2013. 420,000 tested, 15% active. DT40 Tdp1-/- hTDP1 cells, no CPT, ATP luminescence, 48 h; further: potency means the concentration at half of the fitted maximal effect; nearly all actives have a fitted effect of over 55% in size
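Chicken DT40 Tdp1-/- cells complemented with human TDP1, screened without camptothecin (DMSO vehicle only), 400 cells/well. Compounds pin-transferred, cells incubated at 37 °C for at least 48 hr. Growth read as ATP-dependent luminescence (CellTiter-Glo, 30 min at RT).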
HT1080 IDH1KD tx – toxicity to HT-1080 IDH1 knockdown cells (counter line); HT-1080 IDH1 knockdown viability, ATP luminescence, 48 h; 360,000 tested, 2% active; AID 686971; Potency, µM (highest dose often 46.1 µM), for inactives: at the top dose activity, negative = toxicity, hits mostly cytotoxic;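 further: potency means the concentration at half of the fitted maximal effect; 0% = DMSO wells and -100% = cell-free medium wells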
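Using the IDH1-knockdown HT-1080 line run in the same batch and compound series as the NT line, viability after 48 h at 37 °C was determined by CellTiter-Glo luminescence and expressed as % activity.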
DT40 TDP1 CPT – growth inhibition of DT40 Tdp1-/-;hTDP1 cells with camptothecin (screen for TDP1 inhibitors). 420,000 tested, 12% active. chicken DT40 Tdp1-/-;hTDP1 cells + 20 nM CPT, ATP luminescence, 48 h. Potency, µM (top dose mostly 46.2 µM), without a hit: at the top dose activity change, negative = growth inhibition, usual class: inhibitors; further: potency means the concentration at half of the fitted maximal effect; nearly all actives have a fitted effect of over 55% in size
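Chicken DT40 Tdp1-/- cells complemented with human TDP1, 400 cells/well, exposed to compounds plus 20 nM camptothecin for at least 48 h at 37 C; viability read as ATP content by CellTiter-Glo luminescence.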
ALOX12 inh – blocks human arachidonate 12S-lipoxygenase; P18054; purified 12hLO, xylenol orange hydroperoxide absorbance; Potency, µM (top dose mostly 108 µM), inactives show at the highest dose activity change, negative = inhibition, hits mostly inhibitors; 580,000 tested, 1.1% active; further: potency means the concentration at half of the fitted maximal effect
Target sequence (P18054 whole entry, looked up): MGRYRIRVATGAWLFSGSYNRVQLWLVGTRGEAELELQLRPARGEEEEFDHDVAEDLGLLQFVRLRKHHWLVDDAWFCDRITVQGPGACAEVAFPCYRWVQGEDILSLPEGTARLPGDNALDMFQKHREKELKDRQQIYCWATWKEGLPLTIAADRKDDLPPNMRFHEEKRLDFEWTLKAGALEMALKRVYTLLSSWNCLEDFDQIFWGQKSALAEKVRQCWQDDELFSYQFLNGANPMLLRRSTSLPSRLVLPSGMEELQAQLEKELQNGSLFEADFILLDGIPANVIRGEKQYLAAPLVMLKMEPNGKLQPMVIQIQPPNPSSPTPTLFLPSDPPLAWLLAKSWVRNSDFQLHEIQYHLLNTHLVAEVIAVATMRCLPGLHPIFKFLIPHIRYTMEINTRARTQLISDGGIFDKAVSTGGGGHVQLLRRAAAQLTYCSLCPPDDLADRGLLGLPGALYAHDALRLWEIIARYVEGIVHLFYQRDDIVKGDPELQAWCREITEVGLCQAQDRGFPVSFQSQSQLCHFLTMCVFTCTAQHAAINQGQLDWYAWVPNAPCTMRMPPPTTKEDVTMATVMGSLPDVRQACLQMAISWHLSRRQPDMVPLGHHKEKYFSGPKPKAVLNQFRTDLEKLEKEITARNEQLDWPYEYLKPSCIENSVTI
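Purified human 12hLO (150 nM final) in 25 mM Hepes, 0.01% Triton X-100, pH 7.0 was preincubated 15 min at room temperature with compound. Then 40 uM arachidonic acid was added, 30 min. Hydroperoxide was read by Fe-XO absorbance ratio 573/405 nm.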
Starred values were filed as active, the others as inactive; ? = inconclusive; . = not tested or not shown; [ ] = another dose, or the depositor's remark. Shown is part of a subset that was picked to be rich in hits. Unless noted, the call rests on the fitted dose curve; in most records, active means well fitted curve in the direction sought with a large enough effect; inconclusive means small, poorly fitted or top-dose-only effect, or another doubt; inactive means no such curve, though single readings can be large; an effect the other way counts as inactive or inconclusive. Unless noted, on the % scale 0 is the no-effect control and ±100 the full control effect.

SMILES	HT1080NT lethal	IL-1B inflam inh	DT40 TDP1 no CPT	HT1080 IDH1KD tx	DT40 TDP1 CPT	ALOX12 inh
CCC(C(=O)Nc1ccccc1C(=O)OC)n1c(C)c2cnn(-c3ccccc3)c(=O)c2c1C (stereo not given)	.	.	?	.	26µM*	-12%
CCCCN(CC)C(=O)CN1C(=O)NC(c2ccccc2)C2=C1COC2=O (stereo not given)	.	.	.	.	.	-9%
COc1ccc(Br)cc1C(=O)N/N=C/c1cccnc1	19%	3	12%	8%	12%	4%
O=C(NC1CCCCC1)c1cc([N+](=O)[O-])[nH]n1	-12%	14	18µM*	-4%	?	-20%
COc1ccc(-n2c(CNC(=O)c3c(-c4ccccc4)noc3C)nnc2SC)cc1	.	.	-8%	.	-13%	9%
COc1cc(-c2ccc(N3C(c4ccsc4)=Cc4ccccc4C3CC(C)=O)cc2)cc(OC)c1OC (stereo not given)	0%	0	?	12%	?	?
Cc1cc(C)c2nc(NNC(=O)c3ccc(S(=O)(=O)N4CCCCC4)cc3)sc2c1	?	106	3.3µM*	?	4.6µM*	10µM*
Cc1ccc(C(=O)N/N=C/c2ccc(-c3cccc(Cl)c3)o2)cn1	26µM*	-23	15µM*	?	15µM*	195%
Cc1nn(C)cc1C(=O)Nc1cc(Oc2ccc(Cl)cc2)cc([N+](=O)[O-])c1	2%	22	?	4%	?	-26%
c1ccc2c(c1)[nH]c1c(N3CCOCC3)ncnc12	-21%	-17	13µM*	-23%	16µM*	4%
COc1cccc(C(=O)CC2(O)C(=O)Nc3ccc(F)cc32)c1 (stereo not given)	.	.	.	.	.	1%
O=C(Nc1ccc(F)c(Cl)c1)c1cc(S(=O)(=O)N2CCCc3ccccc32)ccc1F	.	.	15µM*	.	13µM*	?
CCOc1ccc(NC(=O)c2cc3c(-c4ccccc4F)nn(C)c3s2)cc1	.	.	-10%	.	?	?
COc1ccc(CCNC(=O)Cn2nc3n(c2=O)CCCCC3)cc1OC	.	.	.	.	.	19%
Cc1ccsc1/C=C1\SC(N2CC(C)OC(C)C2)=NC1=O (stereo not given)	-1%	0	15µM*	-1%	?	-22%
Cc1nc2ncnn2c(N2CCN(C(c3ccccc3)c3ccccc3)CC2)c1C	-15%	-8	13µM*	?	21µM*	-14%
CNc1oc(C)nc1S(=O)(=O)c1ccc(C)cc1	-1%	10	-16%	5%	-1%	?
O=C1c2ccccc2N(Cc2ccc(Cl)cc2)C2=NCCN12	16%	-4	-4%	7%	-26%	-1%
CCCCCCSc1ccc(-c2nc3cnccn3c2NC2CCCCC2)cc1	1%	14	?	4%	?	?
Cc1ccccc1CS(=O)(=O)N1CCC(C(=O)N2CCN(c3cccc(Cl)c3)CC2)CC1	.	.	.	.	.	-8%
COc1ccccc1C(CCNCc1ccccc1)c1ccc(OC(C)C)cc1 (stereo not given)	?	-89*	21µM*	?	16µM*	?
O=C(N/N=C/C=C/c1ccccc1)c1cccnc1	-1%	-3	?	-6%	21µM*	0%
Cc1cnc(C(=O)N[C@@H]2CCC[C@@H]2C(=O)NCc2ccc(C)c(C)c2)cn1	.	.	.	.	.	-5%
COC(=O)C1=CN(CC(=O)Nc2ccccc2C)S(=O)(=O)N=C1C	.	.	.	.	.	5%
CC(C)N1CCC(CCN2C(=O)[C@H]3CN(C)C[C@H]3C2=O)CC1	.	.	.	.	.	33%
CC1CCc2nc(/C(C#N)=C/c3cccnc3)sc2C1 (stereo not given)	-4%	-22	?	?	21µM*	-3%
Cc1cc(OC(=O)c2c(C)cc(OC(=O)c3c(C)cc(O)cc3O)cc2O)cc(O)c1C(=O)O	0%	3	-11%	6%	12%	35µM*
